According to PubChem BioAssay AID1159580 (chemical genetic matrix, 2015):
Among all 5,500 compounds or so, about 2,000 (36%) were called active. Roughly 18% stayed inconclusive and do not appear here. Cut-off read from the data, not from the text of the source: active = normalized growth mostly below about 0.91 (no sharp cut-off); inconclusive = no clear call, values can overlap the other calls; inactive = mostly above about 0.92. Some of the results follow.

Assay: chemical genetic growth profiling, strain panel (AID 1159580);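 note: tested at 20 µM; growth read once vehicle control cultures reached saturation at 30 °C; 1 = growth at the plate median or of vehicle wells; lower values mean less growth of the strain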
Conditions: S. cerevisiae deletion strains, growth OD

Measured: normalized growth

Cc1cc(C)c(NC(=S)NCCCN2CCOCC2)c(C)c1
inactive: locus YAL013W, strain DEP1, active compounds read low 1 | locus YBR229C, strain ROT2, active compounds read low 1.01 | locus YDL101C, strain DUN1, active compounds read low 0.992 | locus YDR150W, strain NUM1, active compounds read low 0.901 | locus YEL061C, strain CIN8, active compounds read low 1.01 | locus YGR078C, strain PAC10, active compounds read low 1.02 | locus YHR030C, strain SLT2, active compounds read low 1.07 | locus YHR087W, strain rtc3, active compounds read low 1.01 | locus YJL187C, strain SWE1, active compounds read low 1.01 | locus YJR043C, strain POL32, active compounds read low 0.986 | locus YJR075W, strain HOC1, active compounds read low 0.999 | locus YLR039C, strain RIC1, active compounds read low 1.03 | locus YLR058C, strain SHM2 (second series), active compounds read low 1.01 | locus YLR085C, strain ARP6, active compounds read low 1.05 | locus YLR262C, strain YPT6, active compounds read low 1.02 | locus YML094W, strain GIM5, active compounds read low 1 | locus YMR219W, strain ESC1, active compounds read low 1 | locus YMR263W, strain SAP30, active compounds read low 1.03 | locus YNL153C, strain GIM3, active compounds read low 0.992 | locus YNL298W, strain CLA4 (second series), active compounds read low 1.04 | locus YNL322C, strain KRE1, active compounds read low 1.01 | locus YNR030W, strain Alg12, active compounds read low 1.02 | locus YPL055C, strain LGE1, active compounds read low 0.912 | locus YPL241C, strain CIN2, active compounds read low 0.995 | locus YPR135W, strain CTF4, active compounds read low 1.01
